CHO-K1 Ca ag – nonselective activator or artifact in parental CHO-K1 cells. Fluo-8 calcium fluorescence; scaled to maximal ATP response, vehicle zero. activation, % at 3 µM. hit rate 0.48% among 360,000; in the data active = activation above about 15%;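 note: untransfected CHO-K1 host cells lacking M1 receptor as counterscreen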
M1 ag – activates human CHRM1 receptor; P11229; CHO-K1 hM1, Fluo-8 calcium fluorescence, agonist mode; 0% DMSO, 100% acetylcholine EC100; activation, % at 3 µM; hit rate 0.33% among 360,000;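 active = activation above the run's mean compound activation plus 3 SD, cut at about 16% in these data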;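 note: peak over basal fluorescence ratio within a 140 s kinetic read after compound addition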
Target sequence (P11229 whole entry, looked up): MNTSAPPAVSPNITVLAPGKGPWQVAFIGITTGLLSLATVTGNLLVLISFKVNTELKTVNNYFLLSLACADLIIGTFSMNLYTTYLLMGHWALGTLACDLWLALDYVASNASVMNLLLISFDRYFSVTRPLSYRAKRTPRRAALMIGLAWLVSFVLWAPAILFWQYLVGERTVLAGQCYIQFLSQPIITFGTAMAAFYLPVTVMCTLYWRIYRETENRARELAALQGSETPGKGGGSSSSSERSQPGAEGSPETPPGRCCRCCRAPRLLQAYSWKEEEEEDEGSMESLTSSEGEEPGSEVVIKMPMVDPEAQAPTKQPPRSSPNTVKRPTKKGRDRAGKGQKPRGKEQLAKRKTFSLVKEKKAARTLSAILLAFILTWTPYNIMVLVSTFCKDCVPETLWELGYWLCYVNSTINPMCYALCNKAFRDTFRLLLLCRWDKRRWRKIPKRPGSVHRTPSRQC
CHRM1 antagonist – human CHRM1 antagonism. CHO-K1 hM1, Fluo-8 calcium fluorescence, ACh EC80 antagonist. inhibition, % at 3 µM. hit rate 1.3% among 360,000. AID 588852;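 active = percent inhibition above its own plate's cutoff, namely the mean of that plate's compound wells plus 3 SD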;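 note: peak over basal fluorescence ratio during 140 s after agonist addition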
CHO-K1 Ca PAM – counter-screen for M1 PAMs: effect in parental CHO-K1 cells | ATP EC20, Fluo-8 calcium fluorescence; 0% at ATP EC20, 100% at ATP max | activation, % at 3 µM | hit rate 0.02% among 360,000;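 active = activation above the run cutoff, the mean activation of all test compounds plus 3 SD, cut at about 40% in these data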;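 note: peak over basal fluorescence ratio in a 140 s read after ATP addition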
M1 PAM – positive allosteric modulators of human M1 muscarinic receptor; CHO-K1 hM1, Fluo-8 calcium fluorescence, ACh EC20; 0% = ACh EC20, 100% = maximal ACh; activation, % at 3 µM; hit rate 0.088% among 360,000; in the data active = activation above about 19%, passing the limit was not always enough
CHO-K1 Ca antag – nonselective inhibitor or artifact in parental CHO-K1 cells. AID 602250. ATP-induced calcium, Fluo-8 fluorescence. inhibition, % at 3 µM. hit rate 0.6% among 360,000;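 active = inhibition above a per-plate cutoff, the plate's mean sample inhibition plus 3 SD, cut at about 24% in these data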
Of the large screens only hits and unclear results are named; the others gave an inactive call; ! = not active in a repeat. In the library only some 2.3% were active in any assay of this set; here they are far more common.

Cc1ccc(OC2CCN(C(=O)[C@H]3O[C@@H](n4ccc(=O)[nH]c4=O)[C@H](O)[C@@H]3O)CC2)cc1	none
COc1ccc(C(CCNCc2ccc(N(C)C)cc2)C(C)C)cc1 (stereo unspecified)	CHRM1 antagonist 39.2, CHO-K1 Ca antag 27.9
O=[N+]([O-])c1ccc(N=Nc2c(Cl)cc(O)cc2Cl)cc1	CHO-K1 Ca ag 17.4, CHRM1 antagonist 31.9, CHO-K1 Ca antag 39.5
COc1cccc(C(=O)NCCN2CCC(n3c(=O)[nH]c4ccccc43)CC2)c1	none (no result: M1 ag, CHRM1 antagonist, M1 PAM)
Cc1ccc(-n2c(C)nc3c(cnn3-c3ccc(C)c(C)c3)c2=O)cc1C	none
O=C1C(Cl)=C(N2CCCCCC2)C(=O)N1c1ccc(Br)cc1	none
CCC(=O)N/N=C/c1ccc(-c2ccc([N+](=O)[O-])cc2)o1	none
C[C@@H]1CN([C@@H](C)CO)C(=O)c2cc(Br)cnc2O[C@H]1CN(C)C(=O)c1ccncc1	none
FC(F)(F)c1cnc(N2CCCN(C(=S)Nc3ccccc3)CC2)c(Cl)c1	CHO-K1 Ca ag 16.6
COc1ccc(CCNC(=O)c2cc3sc(Cl)cc3n2C)cc1OC	CHO-K1 Ca antag 24
N#CC1(NC(=O)CN2C(=O)NC(Cc3c[nH]c4ccccc34)C2=O)CCCCC1 (stereo unspecified)	none
CC(=O)Nc1ccc(S(=O)(=O)Oc2ccc(/C=N/NC(=O)c3ccc(Cl)cc3)cc2)cc1	none
C=CCNC(=O)COc1coc(CN2CCN(C(=O)c3ccco3)CC2)cc1=O	none
COc1ccc(C2(c3ccc(OC)cc3)NC(=O)N(CC(=O)Nc3ccccc3)C2=O)cc1	CHO-K1 Ca ag 15
Cc1ccc(C(=O)Nc2cc([N+](=O)[O-])ccc2C)cc1	none
CC(=O)N1CCc2[nH]c3ccccc3c2C1	none
O=C(COC(=O)c1cccc(Cl)c1)Nc1cccc(S(=O)(=O)NC2=NCCC2)c1	none
O=[N+]([O-])c1ccc(N/N=C2\CC3CC=CC23)c([N+](=O)[O-])c1 (stereo unspecified)	none
COc1ccc(-c2ccc(N)[n+](CCCC(=O)O)n2)cc1	none
CN1CCN(C2=C(Cl)C(=O)N(Cc3ccccc3)C2=O)CC1	CHRM1 antagonist 27
COc1ccc(-c2cc(C(=O)N3CCN(c4ncccn4)CC3)c3ccccc3n2)cc1OC	none
Cc1cc(C)nc(SCc2ccc(F)cc2)n1	none
Cc1nc2ccc(C(=O)N3CCN(Cc4ccccc4)CC3)cc2[nH]1	none
Cc1ccc(CNC(=O)COc2cccc3c2OC(C)(C)C3)cc1	none
COc1cc(-c2cc3nc(NCCOc4ccccc4)ccn3n2)cc(OC)c1OC	none
FC(F)(F)c1cnc(N2CCN(C(=S)NCc3ccccc3)CC2)c(Cl)c1	none
CCN1CCN(c2c(Cl)cccc2NC(=O)c2ccc([N+](=O)[O-])o2)CC1	CHRM1 antagonist 43
O=C(Nc1ccc2snnc2c1)Nc1cccc2ccccc12	M1 ag 17, CHO-K1 Ca antag 29
Cc1ccc(CNS(=O)(=O)N(C)C)cc1	none
CCCN(CCC)S(=O)(=O)c1ccc(C(=O)Nc2c(C)n(C)n(-c3ccccc3)c2=O)cc1	CHRM1 antagonist 39
C/C(=C\c1ccccc1)C(=O)Nc1ccc(Cl)cn1	CHRM1 antagonist 31.4
C/C(=N\NC(=O)C(c1ccccc1)c1ccccc1)c1ccc(O)cc1	M1 PAM 31
CC(C)(C)NC(=O)COC(=O)c1c2c(nc3ccccc13)CCC2	CHRM1 antagonist 31
COc1ccc(NC(=O)c2cc(C3CCCCN3S(=O)(=O)c3ccc(F)cc3F)on2)c(C)c1 (stereo unspecified)	none
Cc1ccc(S(=O)(=O)n2cnc3cc([N+](=O)[O-])ccc32)c(C)c1C	CHO-K1 Ca antag 25
COc1ccccc1NS(=O)(=O)c1ccc(-c2cnc(C3CC3)o2)cc1	none
COc1ccc(N2CCN(C(=O)C(Cc3ccccc3)NC(=O)c3ccccc3)CC2)cc1 (stereo unspecified)	none
Nc1nc(Nc2ccccc2)nc(N2CCOCC2)c1[N+](=O)[O-]	none
COc1cc2c(cc1Cl)/C(=C\CCN(C)C)c1ccccc1S2	CHRM1 antagonist 66
CCc1ccc(NC(=O)C(C)OC(=O)/C=C/c2ccc(O)c(OC)c2)cc1 (stereo unspecified)	CHO-K1 Ca ag 25.2, M1 ag 34.2
Cc1ccc(OCC(=O)NC2CCSc3ccccc32)cc1 (stereo unspecified)	none
COc1cccc(/C=N/NC(=O)CN(C)S(=O)(=O)c2ccccc2)c1OC	none
CN1CCN(C(=O)c2cccc(S(=O)(=O)N3CCCC3)c2)CC1	none
CCc1ccc(N=C2NC(=O)/C(=C/c3cc(OC)c(O)c(OC)c3)S2)cc1	none
CN1/C(=C\C(=O)COC(=O)Cn2nnc(-c3ccccc3)n2)C(C)(C)c2ccccc21	CHO-K1 Ca antag 24.0
C=CS(=O)(=O)c1ccc(Oc2ccc(S(=O)(=O)C=C)cc2)cc1	CHO-K1 Ca ag 15
O=C(NCCc1ccccc1)c1cc(-c2ccccc2)c(N2CCOCC2)s1	none
Cc1ncccc1C(=O)N1CCCC(c2cc(C(=O)Nc3ccc(C(C)(C)C)cc3)no2)C1 (stereo unspecified)	none
CS(=O)(=O)N(CC(=O)NC1CCCC1)c1ccc2c(c1)OCCO2	CHRM1 antagonist 35
COc1ccc(S(=O)(=O)Nc2ccc(Cc3ccncc3)cc2)cc1C	CHRM1 antagonist 39
CC(C)c1ccc(NC(=O)CN2CCN(C(=O)C3CCCO3)CC2)cc1 (stereo unspecified)	none
COc1ccc(C(=O)NCCSCc2ccccc2C)cc1	CHO-K1 Ca antag 30.4
O=C(Nc1ccccc1C(=O)Nc1nnc(C(F)(F)F)s1)c1ccccc1Cl	CHO-K1 Ca ag 28, CHRM1 antagonist 34, CHO-K1 Ca antag 27
COc1ccc(Cl)cc1Cn1c(C)c(C(=O)NCc2cccc([N+](=O)[O-])c2)sc1=O	CHRM1 antagonist 80
COc1cc(/C=C(\C#N)C(=O)c2c[nH]c3ccccc23)cc(OC)c1O	CHO-K1 Ca ag 19.4, M1 ag 22.6
COc1cccc(C(=O)NCC(c2ccc3c(c2)OCO3)N2CCN(c3ccc(F)cc3)CC2)c1 (stereo unspecified)	CHRM1 antagonist 28
COc1cccc(-c2cc(C(=O)N3CCN(c4ncccn4)CC3)c3ccccc3n2)c1	CHRM1 antagonist 45, CHO-K1 Ca antag 34
COC(=O)Cc1ccc(OC2(C)CCN(Cc3csc4ccccc34)C2)cc1 (stereo unspecified)	CHRM1 antagonist 29.0
COc1ccc(S(=O)(=O)N(C)c2ccc(C(=O)N3CCC(C(N)=O)CC3)cc2)cc1OC	CHO-K1 Ca antag 25
[O-]/C(=C(\C(=S)Nc1cccc2ccccc12)[n+]1ccccc1)c1ccc(Cl)s1	none
COc1ccc(C)cc1NC(=O)CSc1nnc2ccc(-c3ccncc3)nn12	CHRM1 antagonist 28
CCOc1ccccc1NC(=O)N1CCC(NC(=O)C2CCCCC2)CC1	none
CCN1/C(=C/C(=O)c2ccco2)Sc2ccccc21	none

Bioassay records deposited in PubChem BioAssay by The Scripps Research Institute Molecular Screening Center.
